Test results reported in PubChem BioAssay (Tox21).
Where “and” joins values, the source holds several entries; their conditions need not be identical. Equal values may be shown once. Records with an inconclusive call do not appear. The source holds several records for some structures; these can differ, active in one and inactive in another. Calls of active or inactive are those of the source. Unless noted, calls follow the shape of the dose curve; as a rule, active = well fitted curve in the direction sought with a large enough effect in the repeat runs; inconclusive = weak or mixed curves; inactive = no such curve, though single readings can be large; an effect the other way counts as inactive or inconclusive.

Columns and labels:
[1] = qHTS assay to identify small molecule antagonists of the glucocorticoid receptor (GR) signaling pathway - cell viability counter screen (AID 720693); also: nearly all actives have a fitted effect of over 55% in size
[2] = qHTS assay for identifying genotoxic compounds that show differential cytotoxicity against isogenic chicken DT40 cell lines with known DNA damage response pathways - wild type cell line (AID 743012); also: nearly all actives have a fitted effect of over 60% in size; also: potency is read from the fitted curve at half-maximal effect
Outline: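 Quantitative HTS on parental DT40 cells: 40 h compound treatment at 37 C/5% CO2, with viability then determined by CellTiter-Glo luminescence. Values serve as the DNA repair-proficient reference for differential cytotoxicity.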

[3] = qHTS assay for identifying genotoxic compounds that show differential cytotoxicity against isogenic chicken DT40 cell lines with known DNA damage response pathways - Rev3 mutant cell line (AID 743014); also: nearly all actives have a fitted effect of over 55% in size; also: potency is read from the fitted curve at half-maximal effect
[4] = qHTS assay for identifying genotoxic compounds that show differential cytotoxicity against isogenic chicken DT40 cell lines with known DNA damage response pathways - Rad54/Ku70 mutant cell line (AID 743015); also: nearly all actives have a fitted effect of over 60% in size; also: potency is read from the fitted curve at half-maximal effect
[5] = qHTS assay to identify small molecule antagonists of the androgen receptor (AR) signaling pathway - cell viability counter screen (AID 743033; also: nearly all actives have a fitted effect of over 45% in size)
[6] = qHTS assay to identify small molecule antagonists of the androgen receptor (AR) signaling pathway using the MDA cell line - cell viability counter screen (AID 743041; also: nearly all actives have a fitted effect of over 45% in size)
Outline: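 Same-well cytotoxicity was assessed by CellTiter-Fluor in MDA-kb2 AR-luc cells after 16 h of compound treatment under R1881 agonism.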

[7] = qHTS assay to identify small molecule antagonists of the thyroid receptor (TR) signaling pathway - cell viability counter screen (AID 743064); also: nearly all actives have a fitted effect of over 50% in size
Outline: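 GH3.TRE-Luc rat pituitary cells carrying a TRE-luciferase reporter were treated with compound plus 1 nM T3 (final) for 23.5 h at 37 °C. Viability was then read in the same wells by CellTiter-Fluor fluorescence after a further 30 min.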

[8] = qHTS assay to identify small molecule antagonists of the thyroid receptor (TR) signaling pathway (AID 743065); also: series mostly up to about 70 µM; nearly all actives have a fitted effect of over 55% in size
Outline: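 GH3.TRE-Luc rat pituitary cells (two TREs driving luciferase) were dosed with compound, then stimulated with 1 nM T3 (final) for 23.5 h at 37 C. ONE-Glo luminescence was the read-out, with CellTiter-Fluor fluorescence as the cytotoxicity counter-screen.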

[9] = test system: thyroid hormone receptor (rat, GH3 cells); test: qHTS assay to identify small molecule agonists of the thyroid receptor (TR) signaling pathway (AID 743066; calls by dose curve)
[10] = target: Estrogen receptor (Homo sapiens) (UniProt P03372); test: qHTS assay to identify small molecule antagonists of the estrogen receptor alpha (ER-alpha) signaling pathway (AID 743069; active = well fitted curve in the direction sought with a large enough effect in the signal ratio in the repeat runs, not every such curve was filed as active; the % refers to the signal ratio)
Estrogen receptor (Homo sapiens), sequence (P03372 whole entry, looked up): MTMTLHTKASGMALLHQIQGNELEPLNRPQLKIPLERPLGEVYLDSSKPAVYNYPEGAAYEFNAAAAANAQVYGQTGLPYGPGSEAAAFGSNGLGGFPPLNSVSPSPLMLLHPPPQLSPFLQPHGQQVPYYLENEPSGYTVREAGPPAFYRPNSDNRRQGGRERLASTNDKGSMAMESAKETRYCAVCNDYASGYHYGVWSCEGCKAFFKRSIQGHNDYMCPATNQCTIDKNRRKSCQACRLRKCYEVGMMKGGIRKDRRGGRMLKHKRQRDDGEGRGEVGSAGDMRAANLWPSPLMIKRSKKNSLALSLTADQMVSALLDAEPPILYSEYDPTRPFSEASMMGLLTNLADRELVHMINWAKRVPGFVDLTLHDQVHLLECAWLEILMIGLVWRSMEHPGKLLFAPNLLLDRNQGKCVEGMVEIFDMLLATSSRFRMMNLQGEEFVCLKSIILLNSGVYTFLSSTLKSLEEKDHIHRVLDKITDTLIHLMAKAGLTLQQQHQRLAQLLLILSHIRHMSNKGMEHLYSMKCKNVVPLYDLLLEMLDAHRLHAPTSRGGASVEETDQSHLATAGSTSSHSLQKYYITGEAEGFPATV
Outline: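 Reporter cells (ER-alpha-bla, HEK293 background) are conditioned overnight in stripped-serum medium (2% charcoal-stripped FBS). Compound and 17beta-estradiol exposure runs 18 hr at 37C, 5% CO2.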

[11] = target: Estrogen receptor (Homo sapiens) (UniProt P03372); test: qHTS assay to identify small molecule agonists of the estrogen receptor alpha (ER-alpha) signaling pathway (AID 743075; calls by dose curve)
[12] = target: Estrogen receptor (Homo sapiens) (UniProt P03372); test: qHTS assay to identify small molecule agonists of the estrogen receptor alpha (ER-alpha) signaling pathway using the BG1 cell line (AID 743079); also: nearly all actives have a fitted effect of over 20% in size; also: potency is read from the fitted curve at half-maximal effect
[13] = qHTS assay to identify small molecule antagonists of the estrogen receptor alpha (ER-alpha) signaling pathway using the BG1 cell line (AID 743080; calls by dose curve; also: series mostly up to about 70 µM; nearly all actives have a fitted effect of over 25% in size)
Outline: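 Antagonist mode: compounds in DMSO were pinned onto BG1-Luc-4E2 cells alongside 17beta-estradiol agonist, incubated 21.5 h, and ERE-driven luciferase measured with ONE-Glo. Cytotoxicity was multiplexed using CellTiter-Fluor fluorescence.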

[14] = qHTS assay to identify small molecule antagonists of the estrogen receptor alpha (ER-alpha) signaling pathway using the BG1 cell line - cell viability counter screen (AID 743081);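 also: compound given together with 17beta-estradiol as the ER stimulus; series mostly up to about 70 µM; nearly all actives have a fitted effect of over 45% in size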
Aromatase (Homo sapiens) = Aromatase (Homo sapiens) (UniProt P11511); test: qHTS assay to identify aromatase inhibitors (AID 743083); also: nearly all actives have a fitted effect of over 55% in size; also: potency is read from the fitted curve at half-maximal effect
Aromatase (Homo sapiens), sequence (P11511 whole entry, looked up): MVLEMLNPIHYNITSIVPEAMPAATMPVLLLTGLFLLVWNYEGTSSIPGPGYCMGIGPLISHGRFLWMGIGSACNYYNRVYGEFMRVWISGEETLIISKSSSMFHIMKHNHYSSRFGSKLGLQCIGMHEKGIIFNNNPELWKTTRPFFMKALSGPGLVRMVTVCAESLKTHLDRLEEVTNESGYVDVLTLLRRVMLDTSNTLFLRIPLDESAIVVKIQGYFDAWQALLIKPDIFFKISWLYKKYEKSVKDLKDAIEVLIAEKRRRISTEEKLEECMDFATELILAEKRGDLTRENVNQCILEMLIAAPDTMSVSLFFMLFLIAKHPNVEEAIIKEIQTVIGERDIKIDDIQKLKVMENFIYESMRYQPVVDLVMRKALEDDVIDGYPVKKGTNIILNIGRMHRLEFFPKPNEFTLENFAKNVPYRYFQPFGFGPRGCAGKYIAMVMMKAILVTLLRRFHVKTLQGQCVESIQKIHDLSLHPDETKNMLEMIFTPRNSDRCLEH

[15] = qHTS assay to identify small molecule antagonists of the estrogen receptor alpha (ER-alpha) signaling pathway - cell viability counter screen (AID 743074; calls by dose curve;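 also: HEK293 cells carrying ER-alpha-UAS-bla reporter stimulated with 17beta-estradiol; nearly all actives have a fitted effect of over 45% in size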)
[16] = target: Androgen receptor (Homo sapiens) (UniProt P10275); test: qHTS assay to identify small molecule antagonists of the androgen receptor (AR) signaling pathway (AID 743035; active = well fitted inhibition curve with a large enough effect in the signal ratio in the repeat runs, not every such curve was filed as active; the % refers to the signal ratio)
Androgen receptor (Homo sapiens), sequence (P10275 whole entry, looked up): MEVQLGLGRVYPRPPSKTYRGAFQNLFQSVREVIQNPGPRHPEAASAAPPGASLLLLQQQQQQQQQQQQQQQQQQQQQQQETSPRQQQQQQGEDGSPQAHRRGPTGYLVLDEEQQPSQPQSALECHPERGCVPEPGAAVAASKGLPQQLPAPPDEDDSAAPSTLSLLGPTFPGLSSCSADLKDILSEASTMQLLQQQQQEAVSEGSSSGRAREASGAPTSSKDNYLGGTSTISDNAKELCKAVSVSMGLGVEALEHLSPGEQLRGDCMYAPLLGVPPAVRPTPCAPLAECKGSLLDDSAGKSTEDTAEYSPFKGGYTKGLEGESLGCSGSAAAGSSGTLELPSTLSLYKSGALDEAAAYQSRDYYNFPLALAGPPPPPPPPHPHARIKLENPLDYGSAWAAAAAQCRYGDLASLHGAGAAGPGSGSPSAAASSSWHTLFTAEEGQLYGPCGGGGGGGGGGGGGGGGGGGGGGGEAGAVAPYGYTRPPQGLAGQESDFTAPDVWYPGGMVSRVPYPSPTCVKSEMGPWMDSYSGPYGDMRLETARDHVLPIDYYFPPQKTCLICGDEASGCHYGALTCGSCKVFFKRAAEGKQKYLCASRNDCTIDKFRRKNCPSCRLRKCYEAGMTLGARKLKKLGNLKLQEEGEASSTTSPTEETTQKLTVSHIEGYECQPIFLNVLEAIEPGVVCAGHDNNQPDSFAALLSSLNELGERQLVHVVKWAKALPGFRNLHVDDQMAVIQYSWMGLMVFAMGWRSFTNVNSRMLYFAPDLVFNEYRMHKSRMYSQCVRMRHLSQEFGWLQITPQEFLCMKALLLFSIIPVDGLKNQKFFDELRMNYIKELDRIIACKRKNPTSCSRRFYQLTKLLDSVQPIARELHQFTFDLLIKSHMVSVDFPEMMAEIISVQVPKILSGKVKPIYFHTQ
Outline: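 Cell line: GeneBLAzer AR-UAS-bla GripTite (HEK293). Stimulus: R1881 added after compound. Exposure: 16 h, 37C, 5% CO2. Readout: LiveBLAzer B/G FRET fluorescence after 2 h at room temperature.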

[17] = target: Androgen receptor (Homo sapiens) (UniProt P10275); test: qHTS assay to identify small molecule agonists of the androgen receptor (AR) signaling pathway (AID 743036; active = well fitted activation curve with a large enough effect in the signal ratio in the repeat runs, with a control signal flat, not every such curve was filed as active; the % refers to the signal ratio)
Outline: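 HEK293 cells stably carrying a UAS-driven beta-lactamase reporter (GeneBLAzer AR-UAS-bla-GripTite) were plated at 2,000 cells/well, rested 4 h at 37C, then exposed to compounds in DMSO for 16 h. LiveBLAzer B/G FRET substrate was added for 2 h at room temperature; fluorescence read.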

[18] = target: Androgen receptor (Homo sapiens) (UniProt P10275); test: qHTS assay to identify small molecule agonists of the androgen receptor (AR) signaling pathway using the MDA cell line (AID 743040; also: nearly all actives have a fitted effect of over 20% in size; also: potency is read from the fitted curve at half-maximal effect)
Outline: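 Human breast carcinoma MDA-kb2 reporter cells (MMTV-luc, AR/GR elements) were treated for 16 h at 37C in 0% CO2 following a 5 h settling period. Signal was quantified by ONE-Glo luminescence.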

[19] = target: Androgen receptor (Homo sapiens) (UniProt P10275); test: qHTS assay to identify small molecule antagonists of the androgen receptor (AR) signaling pathway using the MDA cell line (AID 743042; also: nearly all actives have a fitted effect of over 55% in size)
Outline: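 MDA-kb2 breast carcinoma cells carrying MMTV-luciferase (AR/GR responsive) were co-treated with compounds and the agonist R1881 for 16 h at 37C. Inhibition read as ONE-Glo luminescence; CellTiter-Fluor fluorescence measured in parallel for cytotoxicity.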

Measured: Potency

CCOC(=O)c1ccc(C)cc1
inactive: [1] | [2] | [3] | [4] | [5] | [6] | [7] | [8] | [9] | [10] | [11] | [12] | [13] | [14] | Aromatase (Homo sapiens)

N#Cc1ccc(C2CCCc3cncn32)cc1 (stereo unspecified)
inactive: [1] | [2] | [3] | [4] | [5] | [6] | [7] | [11] | [12] | [13] | [14]

C1OCOCO1
inactive: [1] | [2] | [3] | [4] | [5] | [6] | [7] | [8] | [9] | [15] | [14] | Aromatase (Homo sapiens)

C=CCOCC(CC)(CO)COCC=C
inactive: [1] | [2] | [3] | [4] | [5] | [6] | [7] | [8] | [9] | [14]

CCN(Cc1ccncc1)C(=O)C(CO)c1ccccc1 (stereo unspecified)
inactive: [1] | [2] | [3] | [4] | [5] | [6] | [8] | [9] | [15] | [14]
active: Aromatase (Homo sapiens) 29.8 µM

NC(CSCC(=O)O)C(=O)O (stereo unspecified)
inactive: [1] | [2] | [3] | [4] | [5] | [6] | [7] | [9] | [10] | [15] | [11] | [12] | [13] | [14] | Aromatase (Homo sapiens)

CC/C=C\CC/C=C/C(OCC)OCC
active: [2] 43.3 µM | [3] 48.6 µM | [4] 61.1 µM
inactive: [1] | [6] | [7] | [9] | [14]

C[C@@H]1CCN(C(=O)[C@H](CCCN=C(N)N)NS(=O)(=O)c2cccc3c2NC[C@H](C)C3)[C@@H](C(=O)O)C1
inactive: [1] | [2] | [3] | [4] | [6] | [7] | [8] | [9] | [10] | [15] | [11] | [12] | [13] | [14] | Aromatase (Homo sapiens)

CCCCOCCOCCOCc1cc2c(cc1CCC)OCO2
active: [2] 24.6 µM | [4] 34.7 µM
inactive: [1] | [3] | [16] | [17] | [18] | [6] | [19] | [7] | [9] | [15] | [14] | Aromatase (Homo sapiens)

O=C(O)CCCc1ccccc1
inactive: [1] | [2] | [3] | [4] | [6] | [7] | [9] | [15] | [14] | Aromatase (Homo sapiens)

Cn1c(N)c(N=O)c(=O)n(C)c1=O
inactive: [1] | [2] | [3] | [4] | [6] | [7] | [8] | [9] | [15] | [14] | Aromatase (Homo sapiens)

NC(=O)c1ccc([N+](=O)[O-])cc1
inactive: [1] | [2] | [3] | [4] | [6] | [7] | [8] | [9] | [15] | [14] | Aromatase (Homo sapiens)

CCOC(=O)Nc1ccc(NCc2ccc(F)cc2)nc1N
inactive: [1] | [3] | [5] | [6] | [7] | [8] | [9] | [10] | [15] | [11] | [13] | [14]
active: [2] 26.6 µM
3.35 µM (active) and inactive: [12]

CCCc1cc(C(N)=S)ccn1
inactive: [1] | [2] | [3] | [4] | [6] | [7] | [8] | [9] | [10] | [15] | [11] | [12] | [13] | [14] | Aromatase (Homo sapiens)

O=C(O)COc1nn(Cc2ccccc2)c2ccccc12
inactive: [1] | [2] | [3] | [4] | [16] | [18] | [6] | [19] | [7] | [8] | [9] | [10] | [15] | [11] | [12] | [13] | [14] | Aromatase (Homo sapiens)

N=C(N)c1ccc(OCCCOc2ccc(C(=N)N)cc2)cc1
active: [2] 4.22 µM | [3] 8.41 µM | [4] 5.96 µM
inactive: [1] | [6] | [7] | [8] | [9] | [10] | [11] | [12] | [13] | [14]

CC1=CC(C)C(C=O)CC1 (stereo unspecified)
inactive: [1] | [2] | [3] | [4] | [6] | [7] | [9] | [10] | [11] | [13] | [14] | Aromatase (Homo sapiens)

CCOC(=O)CCC(C)=O
inactive: [1] | [2] | [3] | [4] | [6] | [7] | [8] | [9] | [10] | [15] | [11] | [13] | [14] | Aromatase (Homo sapiens)

NC(=O)c1cn(Cc2c(F)cccc2F)nn1
inactive: [1] | [2] | [3] | [4] | [6] | [7] | [8] | [9] | [15] | [14]

CC[N+](C)(C)c1cccc(O)c1
inactive: [1] | [2] | [3] | [4] | [6] | [15] | [14] | Aromatase (Homo sapiens)

O=C1CC2CC1C1CCCC21 (stereo unspecified)
active: [18] 54.5 µM
inactive: [1] | [2] | [3] | [4] | [16] | [17] | [6] | [19] | [8] | [9] | [15] | [11] | [13] | [14] | Aromatase (Homo sapiens)

CC(=O)OCC(=O)[C@@]1(O)CC[C@H]2[C@@H]3CCC4=CC(=O)CC[C@]4(C)[C@H]3C(=O)C[C@@]21C
inactive: [1] | [2] | [3] | [4] | [5] | [6] | [10] | [11] | [12] | [14] | Aromatase (Homo sapiens)

COCCc1ccc(OCC(O)CNC(C)C)cc1 (stereo unspecified)
inactive: [1] | [3] | [4] | [5] | [6] | [15] | [14] | Aromatase (Homo sapiens)
inactive and 21.1 µM (active): [2]

CCO[Si](CCC1CCC2OC2C1)(OCC)OCC (stereo unspecified)
inactive: [1] | [2] | [3] | [4] | [6] | [9] | [10] | [15] | [11] | [12] | [13] | [14] | Aromatase (Homo sapiens)
